# Screening results deposited in PubChem by National Center for Advancing Translational Sciences (NCATS).
# KB-V1 MDR tox: kills drug-selected multidrug resistant KB-V1 cells. AID 1347076. 400,000 compounds, 3.4% hits. Potency, µM (titrated, usually from 46.1 µM), most hits filed as cytotoxic. KB-V1 MDR cells viability, CellTiter-Glo, 72 h; further: nearly all actives have a fitted effect of over 60% in size
#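 Readout: CellTiter-Glo luminescence, 10 min after addition. Cells: KB-V1 MDR subline, 72 h at 37 degrees C with compound. Analysis: corrected, normalized data fitted to concentration-effect curves.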
# MCF10A rerep: DNA re-replication induction in MCF 10a cells. MCF 10A DNA re-replication, Hoechst nuclear intensity, 48 h. Potency, µM (highest dose often 46.1 µM), actives largely listed as activators. 350,000 compounds, 2.9% hits; further: nearly all actives have a fitted effect of over 50% in size
# IL1B secr inh: inflammasome signaling inhibition, IL-1 beta readout. THP-1 LPS/ATP IL-1B secretion, AlphaLISA, 16 h; active compounds read low. activity change, % at 57.5 µM. 360,000 compounds, 4.7% hits; in the data active means activity change below about -50%; inconclusive means mostly about -30% to -49%
#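 Secreted IL-1B measured by AlphaLISA bead assay after 16 h compound exposure of THP-1 cells; compounds (final up to 57.5 uM) added 1 h before LPS (250 ng/mL) and ATP (1.25 mM) stimulation; lower signal means less secretion.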
# KB-3-1 cytotox: kills parental KB-3-1 adenocarcinoma cells. KB-3-1 viability, CellTiter-Glo ATP luminescence, 72 h. Potency, µM (highest dose often 46.1 µM), most hits filed as cytotoxic. 400,000 compounds, 1.4% hits. AID 1347075; further: nearly all actives have a fitted effect of over 60% in size
#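 Using CellTiter-Glo luminescence, growth of non-resistant KB-3-1 adenocarcinoma cells is assessed 72 h after pin-tool compound addition at 37 °C. Normalized responses across the concentration series yield fitted curves.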
# SW480 rereplic: inducers of DNA re-replication in SW480 colon cancer cells; SW480 DNA re-replication, Hoechst DNA content imaging, 48 h; Potency, µM (titrated, usually from 46.1 µM), usual class: activators; 340,000 compounds, 1.8% hits; further: nearly all actives have a fitted effect of over 55% in size
#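 Image-based read-out: total Hoechst fluorescence of nuclei (405 nm excitation, 500-530 nm emission), with hits raising the fraction of high-intensity nuclei. SW480 colon cells incubated 48 hr with compounds at 37 C.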
# Numbers stand for hits; – = inactive; ? = inconclusive; · = no result given; ! = not active in a repeat; [ ] = dose if it differs, or a comment. Compounds with a hit are over-represented: about 9.9% of the library has one in this group of screens. Unless noted, the call rests on the fitted dose curve; in most records, active means well fitted curve in the direction sought with a large enough effect; inconclusive means small, poorly fitted or top-dose-only effect, or another doubt; inactive means no such curve, though single readings can be large; an effect the other way counts as inactive or inconclusive.
SMILES,KB-V1 MDR tox,MCF10A rerep,IL1B secr inh,KB-3-1 cytotox,SW480 rereplic
COc1ccc(Nc2ncc(C(=O)N3CCN(c4ccc(OC)cc4)CC3)c3ccccc23)cc1,?,·,·,–,·
Cn1c(=O)c2sccc2n2c(CCC(=O)NCc3ccc(F)cc3)nnc12,–,·,·,–,·
COc1cccc(O)c1CN1CCCC(C(=O)c2cccc(C(F)(F)F)c2)C1 (stereo not given),?,–,–,–,–
CCCCNC(=NCc1cccc(C(F)(F)F)c1)Nc1ccccc1,21µM,?,-83,?,?
CC(C)C[C@H](NC(=O)OC(C)(C)C)C(=O)N[C@@H](CO)[C@H](O)[C@@H]1C[C@@H]1C(=O)NC1CCCCC1,10µM,?,–,–,–
CCOC(=O)CNc1nc(C#N)nc(N2CCOCC2)n1,–,?,-89.7,?,–
O=C(Nc1ccc(-c2nc3cc(Cl)ccc3o2)cc1)C1CCCO1 (stereo not given),10µM,?,–,–,–
CCC(C)C(=O)Nc1ccc(S(=O)(=O)N2CCCC2)cc1 (stereo not given),–,?,–,–,?
NNC(=O)c1[nH]c2ccc(Br)cc2c1-c1ccccc1,?,?,–,?,?
COc1ccc(NS(=O)(=O)c2ccc(Cl)c(C(=O)O)c2)cc1S(=O)(=O)N1CCCCC1,–,–,–,–,–
CN(C)CCNc1ncnc2ccccc12,–,–,–,–,–
Cc1noc2ncnc(Sc3ccc(Br)cc3)c12,–,13µM,-101,?,–
COCCn1c(SCC(=O)Nc2cccc(S(N)(=O)=O)c2)nc2cc(Cl)ccc2c1=O,–,?,-68,–,?
Cc1onc(-c2c(Cl)cccc2Cl)c1C(=O)N=C(N)N1CC(C)OC(C)C1 (stereo not given),?,–,–,–,–
COc1ccc2[nH]c3c(c2c1)CCN1C(=O)C(CC(=O)NCCN2CCOCC2)C[C@H](C(=O)N2CCCCC2)[C@@]31C (stereo not given in full),?,–,–,–,–
N=c1n(CC(=O)c2ccc(Br)cc2)c2ccccc2n1Cc1ccccc1,?,–,-101.1,?,–
CCOC(=O)/C(=C/c1ccco1)NC(=O)c1ccc(Br)o1,–,–,–,–,–
O=C(CCn1nnc2ccccc21)Nc1nnc(COc2ccccc2F)s1,–,–,–,–,–
COC(=O)c1sccc1NS(=O)(=O)c1ccc(OC)cc1,18.4µM,–,–,–,?
O=C(Nc1cccc(S(=O)(=O)NCc2ccco2)c1)c1cc(-c2ccc(F)cc2)nc2ccccc12,?,–,-77,?,?
CC(C)C(=O)N1CCN(c2ccc([N+](=O)[O-])c(NC(C)c3ccccc3)c2)CC1 (stereo not given),–,?,-64,–,–
COc1ccc(OC)c(NC(=O)N2c3ccccc3Sc3ccccc32)c1,–,·,·,–,·
COc1cc(NC(=O)c2ccc(-c3cn[nH]c3)c3ccoc23)cc(OC)c1OC,–,·,-74.2,–,·
COc1ccc(C(CNC(=O)c2ccc(OCc3ccccc3)cc2)N2CCOCC2)cc1 (stereo not given),?,–,–,–,–
COc1ccc(C2=NOC(C(=O)N(C)Cc3ccccc3)C2)cc1 (stereo not given),–,–,–,–,–
SMILES,KB-V1 MDR tox,MCF10A rerep,IL1B secr inh,KB-3-1 cytotox,SW480 rereplic
CCCCN(CCCC)CCNC(=O)c1cn(CC)c2ccc(S(=O)(=O)N3CCc4ccccc4C3)cc2c1=O,–,–,–,–,–
O=C(NCc1ccco1)c1cc([N+](=O)[O-])ccc1N1CCOCC1,–,–,–,–,–
O=C(/C=C/c1ccccc1Cl)Nc1cccc([S+](=O)([O-])Nc2ccccc2F)c1,–,·,·,?,·
CSc1ccccc1NS(=O)(=O)c1ccc2c(c1)OCCO2,20.6µM,–,–,–,–
Cc1cc(-c2ccco2)c(C#N)c2nc3ccccc3n12,–,18µM,–,?,–
CCOC(=O)N1CCN(c2nc3ccccc3nc2C(C#N)S(=O)(=O)c2ccc(C)cc2)CC1 (stereo not given),3.66µM,–,–,–,–
CCOC(=O)c1ccc(NCc2ccc3c(c2)OCO3)cc1,21µM,?,–,–,?
CC1CCCCN1CCCNC(=O)C1CCN(c2nnc(-n3cccc3)s2)CC1 (stereo not given),–,–,?,–,–
Cc1ccc(S(=O)(=O)Nc2ccccc2C(=O)N2CCCCCC2)cc1,–,–,–,–,–
Cc1nc([N+](=O)[O-])c(Br)n1CC(=O)c1ccc(Cl)cc1,?,14.6µM,-116.3,18.4µM,?
C[C@H](CO)N1C[C@H](C)[C@@H](CN(C)C(=O)NC2CCCCC2)Oc2c(NC(=O)Nc3ccc(C(F)(F)F)cc3)cccc2C1=O,–,–,–,?,?
Cn1nnnc1SCCCNCc1cc(Br)ccc1OCc1ccccc1,–,·,·,–,·
COc1cc(C(O)P(=O)(OC2CCCCC2)c2ccc(N(C)C)cc2)cc(OC)c1OC (stereo not given),–,–,–,–,–
COc1cc2c(cc1NC(=O)c1cccc(F)c1)CCCC2,23.1µM,–,–,–,–
CC1CC(C)CN(CCOc2cccc(Cl)c2Cl)C1 (stereo not given),?,–,-68,–,–
COCC(C)NCc1ccc(OC)c(Br)c1 (stereo not given),–,–,–,–,–
Cc1cccc(C)c1NC(=O)c1cc2c(=O)c3ccccc3oc2nc1C(F)(F)F,2.06µM,–,–,–,–
CCOC(=O)C(Sc1nnc2c3ccccc3n(CC)c2n1)C(=O)OCC,13µM,–,–,?,–
CN(C)c1cccc(N(C)C)c1CNC(=O)NC(=O)c1c(F)cccc1F,?,–,–,–,–
CCN1CCN(c2nc(Nc3cccc(C)c3)nc(N)c2[N+](=O)[O-])CC1,4.1µM,–,?,–,–
Cc1cccn2c(=O)c3cc(C#N)c(=O)n(Cc4cccnc4)c3nc12,–,2.6µM,–,–,8.2µM
Cc1ccc(NC(=O)CN(c2ccc(Cl)cc2)S(=O)(=O)c2cc([N+](=O)[O-])ccc2Cl)c(C)c1,–,–,-79,–,–
Cc1ccc(S(=O)(=O)c2cc3cc(Br)ccc3oc2=O)cc1,18µM,?,–,21µM,–
Cc1cccc(-n2c(CCc3ccccc3)nnc2SCC(=O)c2ccccc2)c1,?,?,-86,–,–
CCS(=O)(=O)Nc1ccc(-c2cc(-c3ccccc3)c3cc(C)ccc3n2)cc1,–,15µM,–,–,?
SMILES,KB-V1 MDR tox,MCF10A rerep,IL1B secr inh,KB-3-1 cytotox,SW480 rereplic
CCCc1nc2ccccc2c(C(=O)OCC(=O)NCc2ccc3c(c2)OCO3)c1CC,–,18µM,–,?,–
O=C1CC(=O)OC(c2ccc([N+](=O)[O-])cc2)O1,?,·,-55,–,·
Cc1cc(N2CCN(C)CC2)nc2ccc(NC(=S)NCc3cccs3)cc12,–,9.2µM,-77,–,?
O=C1c2ccccc2C(=O)C1c1ccc(Cl)cc1,?,–,–,–,–
CC(C)COc1ccc(-c2nn(-c3ccccc3)cc2C(=O)Nc2nccs2)cc1,–,–[0.0737 µM],–,–,?
CC(=O)c1cccc(CN2CCCC(CCC(=O)NCc3ccccc3F)C2)c1 (stereo not given),–,–,–,–,–
COc1cccc(CC(=O)Nc2c(C(=O)N3CCN(c4ccccc4F)CC3)oc3ccccc23)c1,?,·,·,16µM,·
